Values joined by “and” are separate entries in the source; they are usually repeats but may differ in a detail not shown here. Equal entries are not always repeated. Compounds without any hit were thinned out: in the full panel of roughly 83,000, 20% have a hit.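 Negative percent growth values reflect cell death: -40 means 40% of the cells present at the start died, and -100 means all died.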 Values without a mark were called inactive. Active and inactive are the calls of the source. How the source made its calls: active means growth percent below 10; inactive means the rest. Where a SMILES comes first, the peptide text is derived from it. Bridges are numbered along the chain shown (N, C = ends). [ ]: non-standard residue; d: D form. The star is where a group is joined. ξ: configuration not given here. ξNMePhe(4-NMe2) = CNC(Cc1ccc(N(C)C)cc1)C(=O)O; Picolinoyl(3-OH) = O=C(c1ncccc1O)*; ξPip(4-oxo) = O=C1CCNC(C(=O)O)C1; Phg = N[CH](C(=O)O)c1ccccc1; Abu = CC[CH](N)C(=O)O
Experiments:
Test in all cases: NCI-60 one-dose screen, 48 h (100 = growth as untreated, 0 = no growth, -100 = all killed)
[1] = tested on: SR leukemia; settings: 10 µM
[2] = tested on: OVCAR-8 ovarian; settings: 10 µM
[3] = tested on: OVCAR-5 ovarian; settings: 10 µM
[4] = tested on: OVCAR-4 ovarian; settings: 10 µM
[5] = tested on: SK-OV-3 ovarian; settings: 10 µM
[6] = tested on: OVCAR-3 ovarian; settings: 10 µM
[7] = tested on: HS 578T breast; settings: 10 µM
[8] = tested on: NCI/ADR-RES ovarian; settings: 10 µM
[9] = tested on: T-47D breast; settings: 10 µM
[10] = tested on: BT-549 breast; settings: 10 µM
[11] = tested on: MDA-MB-435 melanoma; settings: 10 µM
[12] = tested on: SW-620 colon; settings: 10 µM
[13] = tested on: MCF7 breast
[14] = tested on: HCT-116 colon; settings: 10 µM
[15] = tested on: HCC-2998 colon; settings: 10 µM
[16] = tested on: KM12 colon; settings: 10 µM
[17] = tested on: RPMI-8226 leukemia; settings: 10 µM
[18] = tested on: IGROV1 ovarian; settings: 10 µM

Row | SMILES | growth [1] | growth [2] | growth [3] | growth [4] | growth [5] | growth [6] | growth [7] | growth [8] | growth [9] | growth [10] | growth [11] | growth [12] | growth ([13]; 10 µM unless noted) | growth [14] | growth [15] | growth [16] | growth [17] | growth [18] | growth ([13]; 10 µM) | growth ([13]; 100 µM)
1 | c1ccc(/C(=N\N=C(/c2ccccc2)c2cccs2)c2cccs2)cc1 | 87.3% | 95% | 98.5% | 97.1% | 105% | 99.7% | 105% | 102% | 86.7% | 102% | 103% | 98% | 96% | 91.9% | 101% | 97.1% |  |  |  | 
2 | O=C(O)CCC(NC(=O)OCc1ccccc1)C(=O)O (configuration not stated) | 97.5% |  | 105% | 106% |  | 103% |  |  | 98.5% | 119% | 104% | 101% | 93% | 111% | 99.7% | 105% | 107% |  |  | 
3 | O=C1c2ccccc2C(=O)c2c1ccc(C(=O)O)c2[N+](=O)[O-] | 76.1% | 100% | 102% | 96% | 108% |  | 82.5% | 103% | 105% | 95.5% | 118% | 102% | 89.9% | 104% | 106% | 101% |  | 105% |  | 
4 | O=S(=O)(Cc1ccccc1)c1ccccc1 | 99.9% | 102% | 106% | 98.1% | 113% | 107% | 133% | 117% | 110% | 105% | 107% | 115% | 99.5% | 103% | 105% | 110% |  | 114% |  | 
5 | C/C(O)=C(\C=N\C(N)=S)C(=O)Nc1ccccc1 | 91.7% | 99.7% | 113% | 101% | 100% | 108% |  | 110% | 102% | 108% | 110% | 110% | 102% | 102% | 110% | 104% |  | 103% |  | 
6 | CC(C)OC(=O)c1cc(NC(=S)OC(C)C)ccc1Cl | 70.2% |  | 67.2% | 99.1% | 95.1% | 93.9% |  | 25.8% | 58.3% | 180% | 97% | 91.4% | 95.1% |  | 160% | 59.5% | 83.3% | 89.9% |  | 
7 | O=P(O)(O)OCC(O)CO (configuration not stated) | 99.6% | 109% | 101% | 88.3% | 106% | 112% | 106% | 106% | 100% | 102% | 109% | 107% | 95.6% | 102% | 107% | 105% |  |  |  | 
8 | CCC1NC(=O)C(NC(=O)c2ncccc2O)C(C)OC(=O)C(c2ccccc2)NC(=O)C2CC(=O)CCN2C(=O)C(Cc2ccc(N(C)C)cc2)N(C)C(=O)C2CCCN2C1=O (configuration not stated) (tested in a mixture with another compound) ({Picolinoyl(3-OH)}-T[Abu]P[ξNMePhe(4-NMe2)][ξPip(4-oxo)][Phg]; ester 1-C; configuration not given here) | 52.1% |  | -21.3% (active) | 48.1% | 95.5% | 63.1% |  | 179% | 64.8% | 54.6% | 57.1% | 68.3% | 46.5% | 34.2% |  | 74.9% | 34.1% | 64% |  | 
9 | CC(=O)c1sc2c(c1OC(=O)c1ccc(Cl)cc1Cl)c(=O)n(-c1ccccc1)c(=S)n2-c1ccccc1 | -10.4% (active) |  | -4.64% (active) |  | 5.36% (active) | 24.1% | -26.8% (active) | 7.59% (active) | 61.1% | -24.4% (active) | 4.71% (active) | 14% |  |  | 24.6% | -0.943% (active) | -43.1% (active) |  | 51.2% | 6.27% (active) and -47.6% (active)
10 | OCc1ccc(-c2ccc(-c3ccc(CO)s3)o2)s1 | 60.8% |  | 103% | -22.4% (active) | 78.2% |  | 81.8% | 65.1% | -15.5% (active) | 58.4% | 38% | 10.9% | 9.78% (active) | 5.2% (active) | -14.5% (active) | 81.5% | -22.5% (active) | -73% (active) |  | 
11 | Cc1c(O)cccc1O | 84% | 106% | 106% | 108% | 97.1% |  | 102% | 94.2% | 98.2% | 77.1% | 94.9% | 99.5% | 104% | 103% | 102% | 118% |  | 159% |  | 
12 | C=CCCCCCCCCCOC(C)=O | 91.4% |  | 103% | 103% | 104% | 103% | 99.7% | 107% | 97.9% | 132% | 110% | 105% | 96.2% | 110% | 98.4% | 103% | 101% |  |  | 
13 | O=c1[nH][nH]c(=O)c2cc([N+](=O)[O-])ccc12 | 94.9% |  | 110% | 99.2% | 101% | 127% | 100% | 105% | 96.1% | 106% | 109% | 101% | 99.8% | 101% | 99.6% | 106% | 106% |  |  | 
14 | CC(=O)OCC1=CC2OC(=O)C3=COC(OC4OC(CO)C(O)C(O)C4O)C1C32 (configuration not stated) | 120% |  | 111% | 129% | 108% | 112% |  | 32.9% | 105% | 110% | 109% | 111% |  | 123% |  | 107% | 114% | 71.3% | 96.7% | 78% and 90.4%
15 | Cc1ccncc1C(N)=O | 109% | 107% | 138% | 96.8% | 101% | 90.6% | 116% | 133% | 84.5% | 111% | 118% | 98.4% | 96% | 94.5% | 124% | 90.1% |  |  |  | 
16 | CSC[C@H](NC(=O)COc1cccc2cnccc12)C(=O)NC(Cc1ccccc1)C(O)C(=O)N1CSC[C@H]1C(=O)NC(C)(C)C (some centres not stated) | 84.5% |  | 91.7% |  | 115% | 101% | 86.8% | 106% | 111% | 105% | 103% | 105% | 114% |  | 108% | 116% | 102% |  |  | 
17 | Oc1ccc(Cc2ccccc2)c2cccnc12 | 5.04% (active) | 15.5% | 37.2% | 23.1% | 19.9% | 28.9% |  | 0.0508% (active) | 25.3% | 11% | 32.2% | 31.4% | 14.1% | 7.1% (active) | 26.2% | 24.8% |  | -4.71% (active) |  | 
18 | CCNCCCCNCCCCNCCCCNCCCCNCC | 68.5% |  | 108% |  | 118% | 93.4% | 76.2% | 122% | 72.2% | 123% | 50.2% | 68.3% | 101% | 92.6% |  | 62.1% | 82.4% |  |  | 
19 | COc1ccc(C)cc1OC | 99% | 102% | 114% | 104% | 108% | 102% | 114% | 101% | 107% | 114% | 108% | 107% | 102% | 105% | 100% | 105% |  | 99.8% |  | 
20 | CC1=C(/C=C/C(C)=C/C=C/C(C)=C/CO)C(C)(C)CCC1 | 94.8% | 101% | 108% | 112% | 114% | 109% | 105% |  | 96.6% | 108% | 107% | 109% | 125% | 107% | 108% | 109% |  | 117% |  | 
